L3MBTL1 inh: qHTS Assay for the Inhibitors of L3MBTL1; 0.66% of 230,000 active; AID 485360, 2010; Potency, µM (top dose mostly 57.1 µM), without a hit: top-dose activity, negative = inhibition, actives largely listed as inhibitors; Lethal(3)malignant brain tumor-like protein 1 (Homo sapiens), Q9Y468; AlphaScreen L3MBTL1–H3K9me1 peptide binding; further: on the % scale 0 is the no-effect control and ±100 the full control effect; nearly all actives have a fitted effect of over 60% in size
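Read-out is AlphaScreen signal from streptavidin donor and nickel chelate acceptor beads (10 ug/mL final each) bridging L3MBTL1 (50 nM) and biotinylated K9-monomethylated H3(1-15) peptide (75 nM), after 30 min compound exposure at room temperature.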
BAZ2B block: qHTS Assay for Inhibitors of BAZ2B. Bromodomain adjacent to zinc finger domain protein 2B (Homo sapiens), Q9UIF8. AlphaScreen BAZ2B-H3K14Ac peptide displacement. Potency, µM (highest dose often 114 µM), without a hit: top-dose activity change, negative = inhibition, most hits filed as inhibitors. 4.4% of 360,000 active. AID 504333, 2011; further: on the % scale 0 is the no-effect control and ±100 the full control effect; nearly all actives have a fitted effect of over 60% in size
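BAZ2B (50 nM) with biotin-H3(5-23)K14Ac peptide (50 nM) in PBS pH 7.4, 0.01% Tween-20, preformed 30 min, then compound 30 min at room temperature; top concentration 110uM. AlphaScreen streptavidin donor/nickel chelate acceptor beads (10 ug/mL final), 20 min dark, signal read.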
G9a inh: qHTS Assay for Inhibitors of Histone Lysine Methyltransferase G9a; Potency, µM (top dose mostly 102 µM), inactives show at the highest dose activity, negative = inhibition, most hits filed as inhibitors; G9a H3K9 monomethylation, AlphaScreen, 2 h; 8.8% of 350,000 active; further: on the % scale 0 is the no-effect control and ±100 the full control effect; nearly all actives have a fitted effect of over 75% in size
Target sequence (Q96KQ7 913-1193 limits assumed): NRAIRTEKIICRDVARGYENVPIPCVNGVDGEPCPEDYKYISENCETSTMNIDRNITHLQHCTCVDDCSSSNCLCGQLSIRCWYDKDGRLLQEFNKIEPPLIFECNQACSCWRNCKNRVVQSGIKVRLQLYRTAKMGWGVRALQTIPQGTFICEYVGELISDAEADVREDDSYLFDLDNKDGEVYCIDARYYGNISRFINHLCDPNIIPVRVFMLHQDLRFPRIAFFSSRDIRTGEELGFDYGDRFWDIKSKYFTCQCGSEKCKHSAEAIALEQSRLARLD
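Readings reflect AlphaScreen signal from monomethyl-H3K9 antibody detection. HMT at 20 nM; substrate b-H3K9 500 nM; cofactor SAM 20 uM; 2 h RT reaction; compounds tested as titrations in qHTS with 15 min preincubation.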
JMJD2A Tudor: qHTS Assay for Inhibitors of JMJD2A-Tudor Domain; Lysine-specific demethylase 4A (Homo sapiens), O75164; AlphaScreen JMJD2A-Tudor / H3K4me3 peptide binding; Potency, µM (top dose mostly 114 µM), for inactives: at the top dose activity change, negative = inhibition, hits mostly inhibitors; 4.4% of 390,000 active; AID 504339, 2011; further: on the % scale 0 is the no-effect control and ±100 the full control effect; nearly all actives have a fitted effect of over 50% in size
HP1b chromo inh: HTS for Inhibitors of HP1-beta Chromodomain Interactions with Methylated Histone Tails | Potency, µM (doses to about 114 µM), for the others: top-dose activity change, negative = inhibition, usual class: inhibitors | 0.56% of 390,000 active | AlphaScreen HP1-beta / biotin-H3K9me3 peptide binding; further: nearly all actives have a fitted effect of over 70% in size
Target sequence (P83916 whole entry, looked up): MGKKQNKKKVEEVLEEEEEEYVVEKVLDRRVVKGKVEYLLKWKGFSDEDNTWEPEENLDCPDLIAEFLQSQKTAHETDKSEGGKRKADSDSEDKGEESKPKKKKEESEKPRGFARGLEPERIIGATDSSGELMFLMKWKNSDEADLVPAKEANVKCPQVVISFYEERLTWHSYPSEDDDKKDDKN
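AlphaScreen: HP1-beta (50 nM) preformed 30 min with biotin-H3(1-18)K9me3 peptide (50 nM) in PBS pH 7.4, 0.01% Tween-20. Compound added for 30 min at RT, then streptavidin donor/nickel chelate acceptor beads (10 ug/mL) for 30 min.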
The depositor's hits bear a star; [ ] = remark or other dose. Rows were chosen to be rich in hits. Some 11% of all compounds tested hit in one or more screens of this group. The call rests on the fitted dose curve; in most records, active means well fitted inhibition curve with a large enough effect; inconclusive means small, poorly fitted or top-dose-only effect; inactive means no such curve, though single readings can be large or run the other way. Potency means the concentration at half of the fitted maximal effect.

Screening Cn1c(CSc2nc3ccccc3s2)n[nH]c1=S returned L3MBTL1 inh 4.2%, BAZ2B block 9.8%, G9a inh 2.51µM*, JMJD2A Tudor 31.6µM* and HP1b chromo inh -26.7%.
For O=C(CNC(=O)c1ccccc1)c1ccccc1 the results were L3MBTL1 inh 13.6%, BAZ2B block -31.6%, G9a inh 19.0%[2.33 µM], JMJD2A Tudor -22.8% and HP1b chromo inh 36.5%.
Screening CCc1cc(-c2n[nH]c(=S)n2-c2cccc(C)c2)cs1 returned BAZ2B block -36.8%, G9a inh inconclusive, JMJD2A Tudor 31.6µM* and HP1b chromo inh -0.6%.
For COc1cc(-c2ccc3ncnc(NCC4CCCO4)c3c2)cc(OC)c1OC (stereo unspecified) the results were JMJD2A Tudor -23.4%.
`COC(=O)CCCC(=O)OC` gave L3MBTL1 inh -2.3%, JMJD2A Tudor -6.1% and HP1b chromo inh 10.8%.
`CCn1ccc2cc(OC)ccc2c1=S` gave L3MBTL1 inh 12.0%, BAZ2B block -0.8%, JMJD2A Tudor -27.3% and HP1b chromo inh 6.6%.
N#CC1=C(N)OC2=C(C(=O)CC(c3ccccc3)C2)C1c1ccc2c(c1)OCO2 (stereo unspecified) was read as L3MBTL1 inh -4.6%, BAZ2B block inconclusive, G9a inh inconclusive, JMJD2A Tudor -23.4% and HP1b chromo inh 2.5%.
C(=C\c1ccccc1)/C=N/N1CCN(c2ccccn2)CC1 was read as L3MBTL1 inh -6.6%, BAZ2B block -12.0%, G9a inh inconclusive, JMJD2A Tudor inconclusive and HP1b chromo inh -5.9%.
Cc1ccc(C2C(C#N)=C(N)Oc3n[nH]c(-c4cccs4)c32)s1 (stereo unspecified) was read as L3MBTL1 inh -0.2%, BAZ2B block inconclusive, G9a inh 50.1µM*, JMJD2A Tudor -18.2% and HP1b chromo inh 10.3%.
For CC(=O)Nc1nc(N)n(-c2ccccc2)n1 the results were BAZ2B block inconclusive, G9a inh -15.7%[59 µM], JMJD2A Tudor -33.8% and HP1b chromo inh 4.8%.
For CC1=CC2=NC(=O)/C(=C\c3ccc(-c4cccc(Cl)c4)o3)C(=N)N2O1 the results were L3MBTL1 inh 0.9%, BAZ2B block 3.1%, G9a inh 0.8%[59 µM], JMJD2A Tudor -1.4% and HP1b chromo inh 22.3%.
COC(=O)/C=C/C(=O)Nc1cccnc1 was read as L3MBTL1 inh 8.1%, BAZ2B block 12.0%, G9a inh 50.1µM*, JMJD2A Tudor -5.2% and HP1b chromo inh 15.3%.
For CCOC(=O)c1ccc(-n2c(CCC(=O)O)ccc2-c2ccc(Br)cc2)cc1 the results were BAZ2B block 50.1µM*, G9a inh 15.8µM*, JMJD2A Tudor inconclusive and HP1b chromo inh inconclusive.
Screening COc1ccc(C)cc1NS(=O)(=O)c1ccccc1 returned JMJD2A Tudor -1.4% and HP1b chromo inh 16.3%[57 µM].
For Cc1ccc(CSc2oc(-c3ccco3)nc2S(=O)(=O)c2ccc(C)cc2)cc1 the results were BAZ2B block -13.9%, G9a inh -33.5%[59 µM], JMJD2A Tudor -20.1% and HP1b chromo inh 10.7%.
For Cc1ccccc1N1Cc2ccccc2C1 the results were L3MBTL1 inh -7.9%, BAZ2B block inconclusive, G9a inh 7.94µM*, JMJD2A Tudor -13.4% and HP1b chromo inh 52.2%.
CCn1c(=O)n(CC)c2cc(N3CCCC3)c(NC(=O)c3cccc(C)c3)cc21 was read as BAZ2B block 50.1µM*, G9a inh 28.2µM*, JMJD2A Tudor inconclusive and HP1b chromo inh -5.7%.
O=C(NCc1ccc(F)cc1)c1c2c(nc3ccccc13)CCN(Cc1ccccc1)C2 was read as L3MBTL1 inh -14.8%, BAZ2B block 7.5%, G9a inh 44.7µM*, JMJD2A Tudor 7.3% and HP1b chromo inh 27.9%.

Compound activity as filed in PubChem BioAssay.
